Experiments:
Settings in all cases: concentration: 1 μM,replicates: in singlicate; n = 1
PRKD3 = test system: PRKD3
PRKG1 = test system: PRKG1
PRKG2 = test system: PRKG2
PRKR = test system: T1, PRKR
T1 construct: gene EIF2AK2

PRKX = test system: PRKX
PRP4 = test system: PRP4
PYK2 = test system: T2, PYK2
T2 construct: gene PTK2B

QSK = test system: QSK
RAF1 = test system: RAF1
RET = test system: RET
RIOK1 = test system: RIOK1
RIOK2 = test system: RIOK2
RIOK3 = test system: RIOK3
RIPK1 = test system: RIPK1
RIPK2 = test system: RIPK2
RIPK4 = test system: RIPK4
RIPK5 = test system: RIPK5
ROCK1 = test system: ROCK1
ROCK2 = test system: ROCK2
ROS1 = test system: ROS1
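Also: KINOMEscan kinase panel screen.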

For C[C@@H]1CCN(C(=O)N2CCCC2)C[C@@H]1N(C)c1ncnc2[nH]ccc12, the “%Inh” value (PRKD3) was 26%, the “%Inh” value (PRKG1) was 29% and the “%Inh” value (PRKG2) was 13%. The “%Inh” value (PRKR) was 0%, the “%Inh” value (PRKX) was 0% and the “%Inh” value (PRP4) was 0%. The “%Inh” value (PYK2) was 0%, the “%Inh” value (QSK) was 0% and the “%Inh” value (RAF1) was 10%. The “%Inh” value (RET) was 41%, the “%Inh” value (RIOK1) was 0% and the “%Inh” value (RIOK2) was 0%. For the same compound, the “%Inh” value (RIOK3) was 2%, the “%Inh” value (RIPK1) was 0% and the “%Inh” value (RIPK2) was 0%. For the same compound, the “%Inh” value (RIPK4) was 13%, the “%Inh” value (RIPK5) was 24% and the “%Inh” value (ROCK1) was 43%. For the same compound, the “%Inh” value (ROCK2) was 67% and the “%Inh” value (ROS1) was 23%.
Cn1cc(-c2cccc3c(N)c(C(N)=O)nnc23)cn1 was tested, and the “%Inh” value (PRKD3) was 21%, the “%Inh” value (PRKG1) was 39% and the “%Inh” value (PRKG2) was 11%. The “%Inh” value (PRKR) was 0%, the “%Inh” value (PRKX) was 3% and the “%Inh” value (PRP4) was 1%. The “%Inh” value (PYK2) was 9%, the “%Inh” value (QSK) was 3% and the “%Inh” value (RAF1) was 0%. The “%Inh” value (RET) was 12%, the “%Inh” value (RIOK1) was 36% and the “%Inh” value (RIOK2) was 52%. For the same compound, the “%Inh” value (RIOK3) was 60%, the “%Inh” value (RIPK1) was 3% and the “%Inh” value (RIPK2) was 3%. The “%Inh” value (RIPK4) was 37%, the “%Inh” value (RIPK5) was 17% and the “%Inh” value (ROCK1) was 11%. The “%Inh” value (ROCK2) was 20% and the “%Inh” value (ROS1) was 6%.
In the case of CN1CCN(CCCNc2nccc(-c3c(-c4ccc(F)cc4)nn4cc(C(N)=O)ccc34)n2)CC1 [GW622475], the “%Inh” value (PRKD3) is reported as 89%, the “%Inh” value (PRKG1) is reported as 6% and the “%Inh” value (PRKG2) is reported as 0%. The “%Inh” value (PRKR) was 2%, the “%Inh” value (PRKX) was 8% and the “%Inh” value (PRP4) was 0%. The “%Inh” value (PYK2) was 9%, the “%Inh” value (QSK) was 30% and the “%Inh” value (RAF1) was 35%. The “%Inh” value (RET) was 38%, the “%Inh” value (RIOK1) was 46% and the “%Inh” value (RIOK2) was 27%. For the same compound, the “%Inh” value (RIOK3) was 36%, the “%Inh” value (RIPK1) was 10% and the “%Inh” value (RIPK2) was 85%. The “%Inh” value (RIPK4) was 28%, the “%Inh” value (RIPK5) was 0% and the “%Inh” value (ROCK1) was 0%. The “%Inh” value (ROCK2) was 20% and the “%Inh” value (ROS1) was 4%.
For CCn1c(-c2nonc2N)nc2cncc(Br)c21 [SB-738004], the “%Inh” value (PRKD3) was 0%, the “%Inh” value (PRKG1) was 0% and the “%Inh” value (PRKG2) was 92.1%. The “%Inh” value (PRKR) was 36%, the “%Inh” value (PRKX) was 0% and the “%Inh” value (PRP4) was 27%. The “%Inh” value (PYK2) was 0%, the “%Inh” value (QSK) was 0% and the “%Inh” value (RAF1) was 10%. The “%Inh” value (RET) was 26%, the “%Inh” value (RIOK1) was 19% and the “%Inh” value (RIOK2) was 3%. For the same compound, the “%Inh” value (RIOK3) was 17%, the “%Inh” value (RIPK1) was 27% and the “%Inh” value (RIPK2) was 11%. For the same compound, the “%Inh” value (RIPK4) was 58%, the “%Inh” value (RIPK5) was 1% and the “%Inh” value (ROCK1) was 99.7%. The “%Inh” value (ROCK2) was 99.6% and the “%Inh” value (ROS1) was 7%.
Cc1ccc2c(-c3ccnc(Nc4ccc(C(F)(F)F)cc4)n3)cnn2n1 [GW819776] was tested, and the “%Inh” value (PRKD3) was 0%, the “%Inh” value (PRKG1) was 8% and the “%Inh” value (PRKG2) was 0%. The “%Inh” value (PRKR) was 0%, the “%Inh” value (PRKX) was 0% and the “%Inh” value (PRP4) was 0%. The “%Inh” value (PYK2) was 16%, the “%Inh” value (QSK) was 14% and the “%Inh” value (RAF1) was 15%. For the same compound, the “%Inh” value (RET) was 0%, the “%Inh” value (RIOK1) was 17% and the “%Inh” value (RIOK2) was 84%. For the same compound, the “%Inh” value (RIOK3) was 22%, the “%Inh” value (RIPK1) was 29% and the “%Inh” value (RIPK2) was 17%. The “%Inh” value (RIPK4) was 10%, the “%Inh” value (RIPK5) was 27% and the “%Inh” value (ROCK1) was 54%. The “%Inh” value (ROCK2) was 0% and the “%Inh” value (ROS1) was 41%.
In the case of CC(C)c1nc(-c2cccc(NS(=O)(=O)c3ccccc3)c2)c(-c2ccnc(Nc3ccc4c(c3)CN(C)CC4)n2)s1 [GSK1649598], the “%Inh” value (PRKD3) is reported as 100%, the “%Inh” value (PRKG1) is reported as 0% and the “%Inh” value (PRKG2) is reported as 0%. The “%Inh” value (PRKR) was 29%, the “%Inh” value (PRKX) was 5% and the “%Inh” value (PRP4) was 8%. For the same compound, the “%Inh” value (PYK2) was 48%, the “%Inh” value (QSK) was 49% and the “%Inh” value (RAF1) was 87%. For the same compound, the “%Inh” value (RET) was 95.4%, the “%Inh” value (RIOK1) was 18% and the “%Inh” value (RIOK2) was 0%. The “%Inh” value (RIOK3) was 24%, the “%Inh” value (RIPK1) was 0% and the “%Inh” value (RIPK2) was 98.7%. For the same compound, the “%Inh” value (RIPK4) was 36%, the “%Inh” value (RIPK5) was 8% and the “%Inh” value (ROCK1) was 0%. The “%Inh” value (ROCK2) was 0% and the “%Inh” value (ROS1) was 0%.
Cl.c1ccc(Oc2ccc(Nc3ccnc4cc(-c5ccc(CN6CCNCC6)o5)ccc34)cc2)nc1 [GW567142] was tested, and the “%Inh” value (PRKD3) was 19%, the “%Inh” value (PRKG1) was 0% and the “%Inh” value (PRKG2) was 0%. The “%Inh” value (PRKR) was 0%, the “%Inh” value (PRKX) was 20% and the “%Inh” value (PRP4) was 13%. For the same compound, the “%Inh” value (PYK2) was 0%, the “%Inh” value (QSK) was 0% and the “%Inh” value (RAF1) was 0%. For the same compound, the “%Inh” value (RET) was 20%, the “%Inh” value (RIOK1) was 0% and the “%Inh” value (RIOK2) was 0%. The “%Inh” value (RIOK3) was 0%, the “%Inh” value (RIPK1) was 0% and the “%Inh” value (RIPK2) was 95.5%. For the same compound, the “%Inh” value (RIPK4) was 0%, the “%Inh” value (RIPK5) was 4% and the “%Inh” value (ROCK1) was 5%. The “%Inh” value (ROCK2) was 32% and the “%Inh” value (ROS1) was 0%.
For O=C(Nc1cccc(Oc2ccc3nccn3n2)c1)Nc1cccc(C(F)(F)F)c1, the “%Inh” value (PRKD3) was 20%, the “%Inh” value (PRKG1) was 6% and the “%Inh” value (PRKG2) was 0%. For the same compound, the “%Inh” value (PRKR) was 0%, the “%Inh” value (PRKX) was 0% and the “%Inh” value (PRP4) was 11%. The “%Inh” value (PYK2) was 3%, the “%Inh” value (QSK) was 14% and the “%Inh” value (RAF1) was 90%. The “%Inh” value (RET) was 86%, the “%Inh” value (RIOK1) was 0% and the “%Inh” value (RIOK2) was 0%. For the same compound, the “%Inh” value (RIOK3) was 0%, the “%Inh” value (RIPK1) was 5% and the “%Inh” value (RIPK2) was 12%. For the same compound, the “%Inh” value (RIPK4) was 0%, the “%Inh” value (RIPK5) was 0% and the “%Inh” value (ROCK1) was 3%. The “%Inh” value (ROCK2) was 0% and the “%Inh” value (ROS1) was 0%.
COC(=O)c1cccc(NC(=O)NC2CCN(c3ccnc(NCc4ccc(F)cc4)n3)CC2)c1 [GSK1379860] was tested, and the “%Inh” value (PRKD3) was 25%, the “%Inh” value (PRKG1) was 0% and the “%Inh” value (PRKG2) was 0%. For the same compound, the “%Inh” value (PRKR) was 0%, the “%Inh” value (PRKX) was 9% and the “%Inh” value (PRP4) was 30%. For the same compound, the “%Inh” value (PYK2) was 9%, the “%Inh” value (QSK) was 9% and the “%Inh” value (RAF1) was 15%. The “%Inh” value (RET) was 9%, the “%Inh” value (RIOK1) was 22% and the “%Inh” value (RIOK2) was 0%. The “%Inh” value (RIOK3) was 6%, the “%Inh” value (RIPK1) was 0% and the “%Inh” value (RIPK2) was 0%. For the same compound, the “%Inh” value (RIPK4) was 5%, the “%Inh” value (RIPK5) was 0% and the “%Inh” value (ROCK1) was 25%. For the same compound, the “%Inh” value (ROCK2) was 19% and the “%Inh” value (ROS1) was 8%.
Cc1nnc(-c2ccc3occ(-c4ccc(S(C)=O)cc4)c3n2)o1 (stereo not shown) was tested, and the “%Inh” value (PRKD3) was 0%, the “%Inh” value (PRKG1) was 0% and the “%Inh” value (PRKG2) was 0%. The “%Inh” value (PRKR) was 56%, the “%Inh” value (PRKX) was 0% and the “%Inh” value (PRP4) was 16%. For the same compound, the “%Inh” value (PYK2) was 2%, the “%Inh” value (QSK) was 0% and the “%Inh” value (RAF1) was 14%. For the same compound, the “%Inh” value (RET) was 0%, the “%Inh” value (RIOK1) was 0% and the “%Inh” value (RIOK2) was 0%. The “%Inh” value (RIOK3) was 7%, the “%Inh” value (RIPK1) was 0% and the “%Inh” value (RIPK2) was 0%. The “%Inh” value (RIPK4) was 0%, the “%Inh” value (RIPK5) was 0% and the “%Inh” value (ROCK1) was 0%. For the same compound, the “%Inh” value (ROCK2) was 0% and the “%Inh” value (ROS1) was 0%.
In the case of OCCn1cc(-c2cnc3nnn(Cc4ccc5ncccc5c4)c3n2)cn1, the “%Inh” value (PRKD3) is reported as 0%, the “%Inh” value (PRKG1) is reported as 0% and the “%Inh” value (PRKG2) is reported as 0%. The “%Inh” value (PRKR) was 0%, the “%Inh” value (PRKX) was 0% and the “%Inh” value (PRP4) was 0%. For the same compound, the “%Inh” value (PYK2) was 0%, the “%Inh” value (QSK) was 0% and the “%Inh” value (RAF1) was 0%. For the same compound, the “%Inh” value (RET) was 0%, the “%Inh” value (RIOK1) was 0% and the “%Inh” value (RIOK2) was 0%. For the same compound, the “%Inh” value (RIOK3) was 19%, the “%Inh” value (RIPK1) was 0% and the “%Inh” value (RIPK2) was 0%. The “%Inh” value (RIPK4) was 0%, the “%Inh” value (RIPK5) was 0% and the “%Inh” value (ROCK1) was 0%. For the same compound, the “%Inh” value (ROCK2) was 0% and the “%Inh” value (ROS1) was 0%.

Source: article PMC5540273 (PLoS ONE, 2017)
